This is part of a sample that, as a whole, favours compounds with a hit. Of some 83,000 tested, about 20% had one in any assay.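 Step 1: grow cells in 96-well plates. Step 2: add test compound at a single concentration. Step 3: incubate 48 h. Step 4: record percent growth.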 Active and inactive are the calls of the source. Rule for the calls: active = growth percent below 10; inactive = the rest.
Key:
Test in all cases: NCI-60 one-dose screen, 48 h (100 = growth as untreated, 0 = no growth, -100 = all killed)
Conditions in all cases: 10 µM unless noted
[1] = system: SK-MEL-2 melanoma
[2] = system: EKVX NSCLC
[3] = system: SN12C renal
[4] = system: TK-10 renal
[5] = system: CAKI-1 renal
[6] = system: A498 renal
[7] = system: CCRF-CEM leukemia
[8] = system: MOLT-4 leukemia
[9] = system: SR leukemia
[10] = system: RPMI-8226 leukemia
[11] = system: OVCAR-8 ovarian
[12] = system: OVCAR-5 ovarian
[13] = system: OVCAR-4 ovarian
[14] = system: SK-OV-3 ovarian
[15] = system: IGROV1 ovarian
[16] = system: OVCAR-3 ovarian
[17] = system: HS 578T breast
[18] = system: NCI/ADR-RES ovarian
[19] = system: ACHN renal
[20] = system: UO-31 renal

Measured: growth

Oc1c(CN2CCOCC2)cc(COCc2ccccc2)c2cccnc12
inactive: [1] 36.9% | [2] 92.5% | [3] 39.9% | [4] 31.1% | [5] 13.5% | [6] 49.7% | [7] 11.7% | [8] 15.3% | [9] 13.4% | [10] 29.1% | [11] 14.5% | [12] 37.8% | [13] 24.5% | [15] 16.2% | [16] 19.7% | [17] 68.4%
active: [14] 9.56% | [18] 7.42%

COC(=O)c1c2c(n3ccccc13)C(=O)c1ccccc1C2=O
inactive: [1] 75.3% | [2] 70.9% | [3] 53.2% | [4] 80.7% | [19] 38.6% | [5] 56% | [6] 67.1% | [7] 59.1% | [8] 35.5% | [9] 38.7% | [10] 68.3% | [11] 45% | [12] 116% | [13] 77.3% | [14] 94.8% | [15] 57.5% | [16] 55.7% | [17] 73.7% | [18] 65.4%

C[C@@H]1O[C@@H](O[C@@H]2C[C@H](c3ccc4c(c3O)C(=O)C3=C(C4=O)[C@@]4(O)C(=O)C[C@](C)(O)C[C@@]4(O)C=C3)O[C@H](C)[C@H]2O)CC[C@@H]1O[C@H]1C[C@@H](O)[C@H](O)[C@@H](C)O1
inactive: [1] 110% | [2] 98% | [3] 98.4% | [4] 97.4% | [19] 90.8% | [5] 93.3% | [6] 108% | [7] 90.5% | [8] 86.6% | [9] 89.6% | [10] 95.3% | [11] 98.2% | [12] 110% | [13] 87.1% | [14] 111% | [16] 98.1% | [17] 105% | [18] 97%

O=C(C1=Cc2cc3ccccc3n2Cc2cnnn21)c1ccc(O)cc1
inactive: [1] 59% | [2] 89.9% | [3] 57.7% | [4] 90.9% | [19] 75.4% | [5] 37.5% | [6] 111% | [7] 72.5% | [8] 44.6% | [9] 35.1% | [10] 63.8% | [11] 64.8% | [12] 91.2% | [13] 81.3% | [14] 74.5% | [15] 41.1% | [16] 20.6% | [18] 37.2%

COc1ccc(C(O)c2cc3c(N)c(C(=O)Nc4cccc(Cl)c4C)sc3nc2C)cc1 (stereo unspecified)
inactive: [1] 17% | [2] 35% | [3] 13.6% | [4] 44.1% | [19] 24.7% | [5] 13.8% | [7] 10.1% | [8] 15.2% | [11] 10.1% | [12] 35.5% | [13] 25.7% | [14] 11.6% | [15] 10.7% | [17] 13.6%
active: [6] -24.7% | [9] 0.176% | [10] -2.02% | [16] -11% | [18] 7.99%

N=C(N)c1ccc(-c2ccc(-c3ccccc3)s2)cc1
active: [8] -3.58% | [9] 7.19% | [10] -4.15%
inactive: [1] 105% | [2] 84.6% | [3] 70.3% | [4] 108% | [19] 68.3% | [5] 14.5% | [6] 89.1% | [7] 21% | [11] 38.1% | [12] 61.4% | [13] 45.8% | [14] 85.2% | [15] 60.2% | [16] 53.7% | [17] 87.8% | [18] 89.2%

Cc1ccc(C(=O)Nc2cccc(C#Cc3cccc4[nH]nc(N)c34)c2)cc1C(F)(F)F
inactive: [1] 29.2% | [2] 92.4% | [3] 65.2% | [4] 86.6% | [19] 44.7% | [5] 120% | [6] 81.2% | [7] 52.9% | [8] 45% | [9] 69.3% | [10] 66.9% | [11] 72.1% | [12] 59.9% | [13] 66.6% | [14] 84.3% | [16] 82.7% | [17] 47.4% | [18] 74.1%

Oc1c(CN2CCCC2)cc(CSCc2ccccc2)c2cccnc12
active: [20] -18% | [5] 7.37% | [6] 9.44% | [7] -14.9% | [8] -14.4% | [9] -7.76% | [10] 7.56% | [11] 7.91% | [13] -2.42% | [14] -15.6% | [16] 5.77% | [18] -46.4%
inactive: [1] 11.3% | [2] 37% | [3] 17.6% | [4] 22.4% | [12] 41.8% | [17] 64.5%

N#Cc1cccc(C2C3=C(COC3=O)N(CCO)c3cc4c(cc32)OCO4)c1 (stereo unspecified)
inactive: [1] 26.8% | [2] 51.8% | [3] 44.2% | [4] 50% | [19] 39.2% | [5] 29.7% | [6] 11.9% | [8] 24.8% | [9] 15.3% | [10] 19.2% | [11] 35.6% | [12] 69.5% | [13] 70.9% | [14] 23% | [15] 42.1% | [17] 20.2% | [18] 57.3%
active: [7] 7.91% | [16] 3.12%

O=C(C1CCCCC1)[C@@H]1[C@]2(C(=O)NC3CCCCC32)[C@@H]2CCCN2[C@@]12C(=O)NC1CCC(Cl)CC12 (stereo partly specified)
active: [1] -79.2% [100 µM] | [2] -89.5% [100 µM] | [3] -80% [100 µM] | [4] -81.1% [100 µM] | [5] -82.7% [100 µM] | [6] -94.8% [100 µM] | [7] -49% [100 µM] | [8] -57.3% [100 µM] | [9] -68.6% [100 µM] | [10] -33.6% [100 µM] | [11] -64.3% [100 µM] | [12] -89.5% [100 µM] | [13] -79.6% [100 µM] | [14] -94.1% [100 µM] | [15] -70.3% [100 µM] | [16] -91.9% [100 µM] | [17] -43.6% [100 µM] | [18] -68.2% [100 µM]

Fc1cccc(-c2ccc3c(c2)C2(CCNCC2)CN3)c1
inactive: [1] 102% | [2] 96.6% | [3] 94.9% | [4] 114% | [19] 100% | [5] 96.1% | [6] 102% | [7] 119% | [8] 91.7% | [9] 110% | [10] 95.7% | [11] 108% | [12] 103% | [13] 92% | [14] 112% | [15] 97.4% | [16] 102% | [17] 105% | [18] 95.5%

C/C(Cc1ccc(Cl)cc1)=C(\c1ccc(OCCCN(C)C)cc1)c1ccc(OC(=O)Cc2ccccc2)cc1
inactive: [1] 100% | [2] 101% | [3] 105% | [4] 98.4% | [19] 107% | [5] 97% | [6] 113% | [7] 83.6% | [8] 77.3% | [9] 77.3% | [10] 105% | [11] 113% | [12] 105% | [13] 107% | [14] 85.6% | [15] 106% | [16] 101% | [17] 105% | [18] 103%

N#Cc1c(-c2ccccc2)nc(SCc2nnc(-c3ccc(Cl)cc3)o2)[nH]c1=O
inactive: [1] 80.4% | [2] 95.5% | [3] 97.6% | [4] 90.6% | [19] 109% | [5] 93.6% | [6] 107% | [7] 85.5% | [8] 79.9% | [9] 105% | [10] 95.6% | [11] 93.6% | [12] 114% | [13] 106% | [14] 55.4% | [15] 103% | [16] 103% | [17] 93.8% | [18] 93.3%

NS(=O)(=O)c1ccc(-c2cc(-c3nnc(SCC(=O)Nc4ccc(C(=O)/C=C/c5ccc(Cl)cc5)cc4)n3-c3ccccc3)c3ccccc3n2)cc1
inactive: [1] 105% | [2] 96.2% | [3] 94.9% | [4] 96.4% | [19] 106% | [5] 77.1% | [6] 49.9% | [7] 90.3% | [8] 68.5% | [9] 71.3% | [10] 10.7% | [11] 89.9% | [12] 93.1% | [13] 105% | [14] 103% | [15] 99.2% | [16] 101% | [18] 103%

CCN1CCN(C(=O)[C@]23CC[C@@H](C)[C@H](C)[C@@H]2C2=CC[C@@H]4[C@@]5(C)C/C(=C/c6cccnc6)C(=O)C(C)(C)[C@@H]5CC[C@@]4(C)[C@]2(C)CC3)CC1
active: [7] 8.77% | [8] 2.7% | [9] -4.44% | [10] -15.2%
inactive: [1] 28.3% | [2] 41.5% | [3] 29.6% | [4] 43.1% | [19] 20.7% | [5] 39.8% | [6] 43.8% | [11] 32.6% | [12] 56.7% | [13] 26.7% | [14] 54.3% | [15] 50.9% | [16] 25.9% | [17] 25.2% | [18] 26.7%

O=C1Nc2ccccc2/C1=C/c1cccn1C(=O)c1ccc(Cl)s1
inactive: [1] 86.7% | [2] 22.6% | [3] 86.2% | [4] 50.6% | [19] 47.7% | [5] 64% | [6] 67.4% | [7] 26.6% | [8] 30.3% | [9] 27.8% | [10] 52.5% | [11] 75.3% | [12] 66.5% | [13] 15.3% | [14] 72% | [16] 38.8% | [17] 70.8% | [18] 74.3%

Reference: PubChem BioAssay (NCI)
